Pf growth 48h – Primary qHTS for delayed death inhibitors of the malarial parasite plastid, 48 hour incubation; P. falciparum luciferase growth in erythrocytes, 48 h; Potency, µM (highest dose often 28.7 µM), without a hit: at the top dose activity change, negative = inhibition, actives largely listed as inhibitors; 310,000 compounds, 5.9% hits; active = well fitted inhibition curve with a large enough effect; inconclusive = small, poorly fitted or top-dose-only effect, or another doubt; inactive = no such curve, though single readings can be large or run the other way; note: potency is the fitted concentration of half-maximal effect; % is set by controls: 0 for no effect and ±100 for the full control effect
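Luciferase-expressing P. falciparum in infected erythrocytes (2% hematocrit, 0.1% parasitemia final) in RPMI 1640/0.5% Albumax were exposed to compound for 48 hours at 37 C, 5% CO2; growth read as luminescence.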
Shiga toxin inh – A qHTS for Small Molecule Inhibitors of Shiga Toxin | Vero cells, Shiga toxin protein synthesis inhibition reporter | inhibition, % at 38.7 µM | 290,000 compounds, 9.2% hits; in the data active = inhibition mostly above about 28%, no sharp cut-off; inactive = mostly below about 43%; note: 0% is about no effect
SARS PLpro yeast – qHTS of Yeast-based Assay for SARS-CoV PLP; S. cerevisiae expressing SARS-CoV PLpro, growth rescue; Potency, µM (series often up to 32.9 µM), for the others: at the highest dose activity, positive = growth rescue, actives largely listed as activators; 330,000 compounds, 0.19% hits; note: potency is the fitted concentration of half-maximal effect; 0% is about no effect; nearly all actives have a fitted effect of over 55% in size
NS1 function inh – qHTS Assay for Inhibitors of Influenza NS1 Protein Function. 270,000 compounds, 0.4% hits. AID 2326, 2010. Potency, µM (highest dose often 46.1 µM), inactives show at the top dose activity, positive = more growth; note: potency is the fitted concentration of half-maximal effect; actives are rising curves; nearly all actives have a fitted effect of over 50% in size
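A cell-based growth assay was used: compounds that relieve NS1-induced slow growth of budding yeast raise OD600. Assay medium was yeast nitrogen base with ammonium sulphate and -URA supplement, pH 6.0, with 2% galactose.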
CHX counter – Cycloheximide Counterscreen for Small Molecule Inhibitors of Shiga Toxin; cell reporter, cycloheximide protein synthesis inhibition counterscreen; max response, %; 300,000 compounds, 12% hits; AID 2314, 2010; in the data active = max response mostly above about 13%, no sharp cut-off; inactive = mostly below about 14%; note: read at 38.3 µM for the half of the compounds with a filed dose; 0% is about no effect
Pf growth 96h – Primary qHTS for delayed death inhibitors of the malarial parasite plastid, 96 hour incubation. P. falciparum luciferase reporter growth, 96 h. Potency, µM (titrated, usually from 28.7 µM), inactives show at the top dose activity change, negative = inhibition, actives largely listed as inhibitors. 320,000 compounds, 6.9% hits; active = well fitted inhibition curve with a large enough effect; inconclusive = small, poorly fitted or top-dose-only effect, or another doubt; inactive = no such curve, though single readings can be large or run the other way; note: potency is the fitted concentration of half-maximal effect; % is set by controls: 0 for no effect and ±100 for the full control effect
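Infected RBCs, 2% Hct / 0.05% parasitemia final; luciferase-reporter P. falciparum; cpd 96 h, 37 C, 5% CO2; luciferase detection reagent; luminescence.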
* marks the source's active call; other numbers are inactive results; i = inactive; ? = inconclusive; / = no result given; [ ] = dose if it differs, or a comment. The list is not random: actives were taken first. Their share in the collection is about 21%. Unless noted, calls come from the whole dose curve.

SMILES | Pf growth 48h | Shiga toxin inh | SARS PLpro yeast | NS1 function inh | CHX counter | Pf growth 96h
COc1ccc(N2CCN(CCNC(=O)Nc3ccc(C)c(Cl)c3)CC2)cc1 | 5%[0.00184 µM] | -6 | -2% | -5% | -5 | ?
COc1ccc(CNc2ncnc3c2[nH]c2cc(OC)c(OC)cc23)cc1 | 2.1µM* | -10 | -8% | 19% | -1 | 1.7µM*
NS(=O)(=O)c1ccc(-c2ccc(/C=N/Nc3ccc(C(=O)O)cc3)o2)cc1 | 113% | 18 | 2% | 9% | 41* | 51%
OCCC1CN(Cc2ccccc2O)CCN1CCCc1ccccc1 (configuration not stated) | 6.6µM* | -7 | ? | -25% | -4 | -10%
COC(=O)c1ccc(/C=C2\SC(=S)N(CCCC(=O)NCCCN3CCOCC3)C2=O)cc1 | ? | -9 | 0% | 5% | -5 | -2%
COc1ccc(NC2=CC(=O)CC(c3ccccc3)C2)cc1 (configuration not stated) | ? | -8 | 0% | 5% | 22* | 19%
Cc1c(C(=O)OCC(=O)N2CC(C)CC(C)C2)oc2ccccc12 (configuration not stated) | -27% | / | -3% | / | / | 13%
COc1cccc2c1Oc1ncccc1N(C(=O)CCC(=O)NCc1ccc(C)cc1)C2 | ? | -4 | 1% | -8% | -2 | 19%
NC(=O)C1(C(N)=O)OC1c1ccc(Cl)c(Cl)c1 (configuration not stated) | 2% | -11 | -4% | -3% | -1 | -1%
c1ccc2[nH]c(SCc3ccc(-c4nnco4)cc3)nc2c1 | 105% | 89* | 5% | -12% | 18* | ?
Cc1cc(C)cc(CC2CC(=O)N(c3cc(C)ccc3C)C2=O)c1 (configuration not stated) | -20% | -12 | -9% | -2% | -2 | 304%
Cc1ccn2c(C(=O)NNC(=O)Nc3ccc(Cl)cc3)c(C)nc2c1 | -27% | -7 | -3% | -10% | -2 | ?
N#C/C(=C\c1ccc(/C=C(/C#N)c2nn(CCO)c(N)c2C#N)cc1)c1nn(CCO)c(N)c1C#N | 7% | -9 | 11% | 4% | -1 | 0%
Cc1onc(-c2ccccc2)c1C(=O)Nc1nc(-c2ccccc2)cs1 | 29% | 96* | -11% | 6% | 31* | /
COc1cc(/C=C2/C(=N)N3C=CSC3=NC2=O)ccc1OCCCOc1c(C)cccc1C | 14% | 35 | -4% | 6% | -2 | 8%
CC(C)CC(=O)N1CCN(c2ccc([N+](=O)[O-])cc2Cl)CC1 | 1% | -6 | -35% | -20% | 11 | 38%
CCCCCCCCCC[n+]1cccc2c3ccccc3ccc21 | 2.1µM* | 1 | -31% | / | -4 | ?
Cc1nnc(Sc2nc3ccccc3o2)c2ccccc12 | -25% | 107 | -11% | -45% | 26* | /
Cc1csc(=O)n1CC(=O)OCC(=O)Nc1ccc(Cl)cc1F | 1% | / | 3% | / | / | 20%
CCOc1cc(C(=S)N2CCOCC2)ccc1OS(=O)(=O)c1ccc(C)cc1 | -20% | 4 | -1% | 4% | 3 | ?
CCOC(=O)c1sc(-c2ccc(F)cc2)cc1N | 142% | 125* | -12% | -4% | 46* | /
NC(=O)c1ccc(NC(=O)c2cnc3ccccc3n2)cc1 | 88% | 80* | 0% | -3% | 37* | 96%
O=C(O)Cc1sc(NCCc2ccccc2)nc1-c1ccc(F)cc1 | 4% | 34 | -10% | 10% | 9 | -10%
COc1ccccc1Cc1nc2ccccc2n1S(=O)(=O)c1ccc(Cl)cc1 | 0% | -3 | 0% | -5% | 0 | ?
COc1ccc(N(CC(=O)NCc2ccco2)S(=O)(=O)c2ccc(OC)c(OC)c2)cc1 | / | -18 | 10% | -12% | -4 | 15µM*
SMILES | Pf growth 48h | Shiga toxin inh | SARS PLpro yeast | NS1 function inh | CHX counter | Pf growth 96h
Cn1c(CSCc2ccc(F)cc2)nnc1SCC(=O)N1CCN(c2ccccc2)CC1 | -19% | -6 | -16% | 4% | -2 | ?
COC(=O)c1cc(-c2ccc3c(c2)OCO3)nc2ccccc12 | 3% | 7 | 2% | -3% | 0 | 0.41µM*
Cc1cc(N2C(=O)c3ccc(C(=O)Nc4ccc(CC(=O)O)cc4)cc3C2=O)no1 | -10% | -3 | 3% | 5% | -1 | 1.9µM*
CNCc1ccccc1OCC(=O)Nc1ccccc1 | / | 74* | 10% | 6% | 35* | 85%
CC(CN(C)C)CN1c2ccccc2Sc2ccccc21 (configuration not stated) | 13µM* | / | / | / | / | ?
CCOC(=O)c1ccc(NC(=O)C2C3C=CC(C3)C2C(=O)O)cc1 (configuration not stated) | 56% | 23 | 7% | -19% | 14 | ?
Cc1cccnc1NC(=O)c1sc2ccccc2c1Cl | 92% | 90* | -16% | -32% | 51* | 98%
Cn1c(N2C(=O)CC(Cc3ccccc3)C2=O)nc2ccccc21 (configuration not stated) | 11% | 19 | 4% | -9% | -2 | 1.7µM*
COC(=O)c1ccc(S(N)(=O)=O)o1 | -13% | -18 | 7% | 0% | -3 | -7%
Cc1ccccn1 | -8% | / | / | / | / | -22%
CCOC(=O)c1c(NC(=O)c2ccc(S(=O)(=O)N3CCOCC3)cc2)sc2c1CCN(C)C2 | 12µM* | -12 | 6% | -19% | -6 | ?
Cc1ccc(-c2cc(C(=O)O)c3ccccc3n2)c(C)c1 | -6% | 5 | 1% | 7% | 18* | 19%
O=C(c1ccc2c(c1)OCO2)N1CCC2(CC1)Oc1ccc(Cl)cc1C(=O)C21CC(c2ccccc2)=NO1 (configuration not stated) | 12µM* | -11 | 1% | 9% | -4 | 13µM*
CC(=O)Nc1cccc(C(=O)Nc2ccccc2C(=O)O)c1 | -12% | -17 | ? | 1% | -2 | /
CN(C)c1cc(-c2ccc([N+](=O)[O-])cc2)oc(=O)c1Cl | ? | 3 | -1% | -2% | -1 | ?
Fc1cc(Br)ccc1Nc1nc2ccccc2n2nnnc12 | 47% | 42* | 10% | -8% | 27* | 45%
Cc1ccc(C(=O)Nc2cccnc2)cc1[N+](=O)[O-] | ? | 38 | -3% | / | 8 | ?
COc1ccc(Br)cc1[C@H]1[C@H]2C=CC[C@@H](C)[C@@H]2C(=O)N1Cc1ccccc1 | ? | -2 | 0% | 12% | 2 | ?
COc1ccc(CNc2ncc(-c3cccc([N+](=O)[O-])c3)n2C)c(OC)c1OC | -4% | -5 | -3% | -15% | -2 | 4.7µM*
CC1Oc2ccccc2N(Cc2ccc(F)cc2)C1=O (configuration not stated) | -15% | -2 | 0% | 3% | -4 | -5%
CC(C)N(C(=O)[C@H]1C[C@H](CC(=O)NCC23CC4CC(CC(C4)C2)C3)C(=O)N2CCc3c([nH]c4ccc(Cl)cc34)[C@]12C)C(C)C | / | / | -43% | / | / | /

Bioassay records (PubChem)
